Experimental data from PubChem BioAssay AID2185 (Vanderbilt High Throughput Screening Facility, 2009).
Results with a measured potency or affinity are listed apart. Active and inactive are the calls of the source. No rule for the calls is given here.

biological target: Metabotropic glutamate receptor 4 (Rattus norvegicus) (UniProt P31423); experiment: PubChem AID 2185; conditions: HEK/GIRK cells expressing rat mGluR4, thallium flux PAM; stronger effect = higher value
Sequence (P31423 whole entry, looked up): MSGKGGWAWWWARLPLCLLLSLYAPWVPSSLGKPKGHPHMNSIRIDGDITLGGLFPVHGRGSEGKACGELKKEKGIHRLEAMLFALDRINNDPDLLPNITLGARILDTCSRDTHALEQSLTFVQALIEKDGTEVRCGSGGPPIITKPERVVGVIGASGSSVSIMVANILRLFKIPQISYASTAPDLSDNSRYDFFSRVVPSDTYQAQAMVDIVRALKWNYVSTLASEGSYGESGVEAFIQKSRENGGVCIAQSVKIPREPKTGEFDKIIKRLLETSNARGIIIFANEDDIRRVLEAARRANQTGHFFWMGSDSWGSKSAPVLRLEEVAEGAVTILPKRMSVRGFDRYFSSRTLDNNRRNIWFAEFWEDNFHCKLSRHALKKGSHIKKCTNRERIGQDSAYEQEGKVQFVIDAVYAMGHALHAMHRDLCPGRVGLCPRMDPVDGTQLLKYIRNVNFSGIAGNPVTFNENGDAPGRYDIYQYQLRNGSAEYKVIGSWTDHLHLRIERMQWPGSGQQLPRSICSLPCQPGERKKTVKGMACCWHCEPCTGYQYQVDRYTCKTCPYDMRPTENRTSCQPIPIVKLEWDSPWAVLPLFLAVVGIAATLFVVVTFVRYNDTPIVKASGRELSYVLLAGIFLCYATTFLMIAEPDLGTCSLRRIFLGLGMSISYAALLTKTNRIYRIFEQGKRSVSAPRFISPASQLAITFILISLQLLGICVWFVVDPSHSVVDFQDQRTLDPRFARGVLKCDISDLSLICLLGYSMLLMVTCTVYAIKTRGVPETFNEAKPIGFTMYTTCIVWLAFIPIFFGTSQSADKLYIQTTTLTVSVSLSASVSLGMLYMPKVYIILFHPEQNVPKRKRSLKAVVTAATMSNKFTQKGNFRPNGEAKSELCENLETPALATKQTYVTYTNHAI

% glutamate max, inactive:
COc1cc(NC(=O)c2ccccn2)ncn1 25.5%, O=C(Nc1ccc(N2CCCS2(=O)=O)cc1)c1ccccn1 30.1%, O=C(Nc1cccc(C(F)(F)F)n1)c1ccccn1 25.1%
